Sampled rows, rich in hits. Any-hit rate of the full collection: about 2.8%.
PP5 inh = PP5 phosphatase inhibitors, primary screen, biochemical, fluorescence; Serine/threonine-protein phosphatase 5 (Homo sapiens), P53041; purified PP5c, OMFP substrate fluorescence; inhibition, % at 6.7 µM; actives 0.18% (n = 320,000); AID 1987, 2009;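 active = inhibition above the campaign's mean inhibition across all tested compounds plus 3 SD, cut at about 9.5% in these data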;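 note: 0% = DMSO only and 100% = 100 µM cantharidin control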
PP1 inh = PP1-alpha phosphatase inhibitors, primary screen, counter-screen for PP5 inhibitor project, biochemical, fluorescence, OMFP substrate, single point | purified PP1alpha | inhibition, % at 6.7 µM | actives 0.9% (n = 320,000) | AID 2235, 2010;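 active = inhibition above the mean inhibition of all tested compounds plus 3 SD, computed separately for each screening campaign, cut at about 15% in these data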
SKKanGAS inh = S. pyogenes SKKanGAS growth inhibitors in kanamycin, primary screen, streptokinase expression inhibitor project, SKKanGAS strain, BacTiter-Glo luminescence; 6 h; inhibition, % at 7.5 µM; actives 1.3% (n = 300,000); AID 1662, 2009;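 active = mean replicate score, as percent of positive control median, at least 50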;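 note: strain carries kanamycin resistance gene driven by streptokinase promoter and grows in 40 µg/ml kanamycin; loss of luminescence reflects streptokinase promoter inhibition or plain growth inhibition; 0% = median of DMSO wells and 100% = positive control at its reference dose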
IDE cell activ = human IDE activators in live cells, primary screen, fluorescence polarization, HEK cells, FAbeta-B substrate; Insulin-degrading enzyme (Homo sapiens), P14735; FAbeta-B cleavage; 0% vehicle, 100% cell-free pure enzyme wells; actives 0.073% (n = 340,000); activation, % at 5.96 µM;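 active = activation above the mean of all tested compounds plus 3 SD, set per screening campaign, cut at about 17% in these data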
Target sequence (P14735 whole entry, looked up): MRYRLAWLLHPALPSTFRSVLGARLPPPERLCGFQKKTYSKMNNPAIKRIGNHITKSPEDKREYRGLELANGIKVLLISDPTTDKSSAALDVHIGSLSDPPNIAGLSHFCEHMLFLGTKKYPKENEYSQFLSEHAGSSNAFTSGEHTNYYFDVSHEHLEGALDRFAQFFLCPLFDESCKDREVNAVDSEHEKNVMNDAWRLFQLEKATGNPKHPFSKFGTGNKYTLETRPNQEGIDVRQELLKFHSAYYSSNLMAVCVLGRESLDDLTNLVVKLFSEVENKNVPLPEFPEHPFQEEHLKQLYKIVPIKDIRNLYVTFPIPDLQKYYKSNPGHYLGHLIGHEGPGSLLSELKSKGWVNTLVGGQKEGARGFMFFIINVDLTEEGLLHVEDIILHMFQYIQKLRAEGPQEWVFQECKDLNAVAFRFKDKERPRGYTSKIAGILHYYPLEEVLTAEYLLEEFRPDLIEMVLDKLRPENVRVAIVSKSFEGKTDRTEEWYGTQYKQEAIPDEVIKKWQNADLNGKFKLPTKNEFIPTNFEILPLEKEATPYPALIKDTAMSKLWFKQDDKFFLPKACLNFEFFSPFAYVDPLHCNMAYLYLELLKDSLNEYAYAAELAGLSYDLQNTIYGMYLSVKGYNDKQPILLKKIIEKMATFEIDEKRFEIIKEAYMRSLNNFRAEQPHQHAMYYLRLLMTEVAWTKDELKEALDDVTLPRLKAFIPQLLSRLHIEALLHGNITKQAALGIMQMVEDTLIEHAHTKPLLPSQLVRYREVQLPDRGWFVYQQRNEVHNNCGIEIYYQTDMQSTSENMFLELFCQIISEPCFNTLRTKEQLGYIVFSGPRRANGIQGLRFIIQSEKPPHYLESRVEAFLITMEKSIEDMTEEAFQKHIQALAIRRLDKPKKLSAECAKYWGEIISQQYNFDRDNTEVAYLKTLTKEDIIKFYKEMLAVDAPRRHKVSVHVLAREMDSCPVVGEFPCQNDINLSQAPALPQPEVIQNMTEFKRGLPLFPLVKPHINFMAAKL
Exocytosis inh = LAMP-1 surface exposure blockers, TALL-104 cells – cell-based, flow cytometry, MLPCN library, primary screen; actives 0.66% (n = 360,000); TALL-104 LAMP-1 surface exposure; cells stimulated with thapsigargin and PMA; inhibition, % at 10 µM;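 active = inhibition above about 55%, limit read from the data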
IDE inh = human IDE inhibitors in live cells, primary screen, fluorescence polarization, HEK cells, FAbetaB substrate. FAbetaB cleavage. inhibition, % at 5.59 µM. actives 0.41% (n = 320,000);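 active = percent inhibition above the average of all tested compounds plus 3 SD, set per screening campaign, cut at about 16% in these data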;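 note: IDE supplied by intact live HEK cells; FP after avidin binding of uncleaved biotin substrate so inhibition keeps polarization high; 0% = DMSO wells and 100% = 60 µM reference IDE inhibitor Ii1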
PP1 inh confirm = PP1 phosphatase inhibitors, confirmation, biochemical, fluorescence, OMFP substrate, triplicate | purified PP1alpha | inhibition, % at 6.7 µM | shares compounds with PP1 inh | actives 52% (n = 1,900);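 active = mean PP1 inhibition above a set limit taken from the earlier primary screen, cut at about 15% in these data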
PP5 inh counter = PP5 phosphatase inhibition by PP1 hits, confirmation, counter-screen for PP1 inhibitor project, biochemical, fluorescence, triplicate; shares compounds with PP1 inh; purified PP5c, OMFP fluorescence; inhibition, % at 6.7 µM; actives 4% (n = 1,900);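 active = mean PP5 inhibition over triplicate wells above about 9.5% taken from the earlier PP1 screen, limit read from the data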
An asterisk follows results filed as active; . = no result shown.

SMILES | PP5 inh | PP1 inh | SKKanGAS inh | IDE cell activ | Exocytosis inh | IDE inh | PP1 inh confirm | PP5 inh counter
CC(NCCN(C)C)C1CCC2C3CCc4cc(O)ccc4C3CCC12C (stereo not given) | . | . | . | 4 | 23 | . | . | .
COc1cc(OC)c(NC(=O)CC2SC(N)=NC2=O)cc1Cl (stereo not given) | . | . | . | . | 0 | . | . | .
CCN1CCN(S(=O)(=O)c2ccc(Cl)c(C(=O)Nc3ccccc3N3CCCCC3)c2)CC1 | 0 | 23* | -3 | -1 | -3 | 10 | -1 | -1
COC(=O)c1cc(C(=O)c2ccc(Cl)cc2Cl)cn1C | 3 | -1 | 7 | 1 | -2 | -4 | . | .
CN(C)CCNC(=O)c1ccc(-c2cnn(C)c2)c2ccoc12 | . | . | . | . | 1 | . | . | .
Fc1cccc(CSc2ccc3nnc(-c4ccccn4)n3n2)c1 | 2 | 18* | 1 | 1 | 6 | 1 | 1 | -5
COc1ccccc1CCC(=O)NNC(=O)c1ccccc1 | 2 | -2 | -5 | -1 | -2 | -1 | . | .
Cc1ccc(Cl)cc1N1CCN(S(=O)(=O)c2ccc3c(c2)CC(=O)N3C)CC1 | 2 | 7 | -1 | -2 | 5 | -2 | . | .
CC(C)(C)OC(=O)N1CSC[C@H]1C(=O)NC[C@H](CC(=O)O)c1ccc(Cl)cc1 | 3 | 4 | -9 | 2 | -6 | -3 | . | .
O=C1CCNCCN1[C@H](CO)c1ccccc1 | -1 | -4 | -1 | 4 | 2 | -3 | . | .
O=S1(=O)CCN(CCCCc2ccccc2)CC1 | . | . | . | . | -2 | . | . | .
CC[C@]1(C(=O)OC)[C@H]2C(=O)N(Cc3ccccc3)C(=O)[C@H]2[C@H]2CN=C(SC)N21 | . | . | . | 0 | -2 | . | . | .
CCOc1ccc(NC(=O)c2cccc(-n3cccc3)c2)cc1S(=O)(=O)N1CCOCC1 | 4 | 22* | . | -3 | -2 | 0 | 23* | 1
CCOC(=O)c1cnc(SC)nc1Nc1cccc2ccccc12 | -1 | 0 | -6 | -1 | 0 | 6 | . | .
CCN(CC)CCCN=Cc1c(-c2ccccc2)[nH]n(-c2nc3ccccc3s2)c1=O | 3 | 30* | 25 | 8 | -1 | -1 | 5 | -1
COc1ccc(NC(=O)COc2ccccc2Cc2ccccc2)cc1S(=O)(=O)N1CCOCC1 | . | . | . | 2 | 6 | . | . | .
COc1ccc(C(CNC(=O)c2ccc(-c3ccccc3)cc2)N(C)C)cc1OC (stereo not given) | 2 | 43* | 1 | 1 | -6 | 1 | -2 | 1
CCn1c(=O)c(C(=O)CN2CCN(S(=O)(=O)c3ccccc3)CC2)c(N)n(Cc2ccccc2)c1=O | 3 | -3 | 3 | -7 | 2 | 2 | . | .
COc1ccc(/C=C2/C(=O)N(c3nc4ccccc4s3)N=C2CSc2ccc(Cl)cc2)cc1 | -1 | 31* | 68* | 2 | 0 | -6 | 9 | 0
Cc1ccccc1OCCCN1C(=O)C(=O)c2cccc(C)c21 | 1 | 21* | -1 | -9 | 6 | 3 | 11 | 2
Cc1occc1C(=O)NNC1=CC(=O)CC(C)(C)C1 | 0 | 1 | -5 | 1 | -2 | 4 | . | .
COC(=O)c1ccc(Sc2ccc(C)cc2)c(N)c1 | 0 | -1 | 1 | -1 | 0 | 4 | . | .
Cc1cc(N/N=C/c2ccc(Cl)cc2)nc(NCc2ccccc2)n1 | 6 | 19* | 3 | -6 | 8 | 4 | 2 | -1
Cc1ccccc1Nc1nnc(SCc2nc3ccccc3c(=O)[nH]2)s1 | 1 | 22* | -1 | . | . | 2 | 2 | -8
COc1ccc(C(=O)NCc2ccc(-c3nc4ccccc4s3)cc2)cc1 | 0 | 20* | -15 | -3 | 1 | 1 | 25* | -2
SMILES | PP5 inh | PP1 inh | SKKanGAS inh | IDE cell activ | Exocytosis inh | IDE inh | PP1 inh confirm | PP5 inh counter
COc1cccc(NC(=O)Nc2nnc(-c3ccccc3SCc3ccccc3)s2)c1 | -1 | 6 | -5 | 4 | 5 | -6 | . | .
O=C(O)c1ccc2c(c1)C(=O)N(c1cccc3ccccc13)C2=O | 1 | 1 | 1 | 3 | -6 | -5 | . | .
CCOC(=O)C1=C(c2ccccc2)NC(N)=NC1c1ccc(OCc2ccc(C(=O)OC)cc2)cc1 (stereo not given) | 2 | 44* | 10 | 17 | 7 | -1 | 31* | -4
Cc1ccc(CN2CCN(/N=C/c3ccc(C)s3)CC2)c(C)c1 | 4 | -2 | -2 | -5 | -2 | 10 | . | .
CC(C)CNC(=O)C1CCN(c2ccc(S(=O)(=O)N3CCOCC3)cc2Cl)CC1 | 0 | 28* | 4 | 7 | 4 | 0 | -2 | 0
C#CCOCCOCCOCCNc1nc(N2CCN(C(=O)CCCCCCCCCCNC(=O)[C@H](CO)n3cc(CCCSC)nn3)CC2)nc(N2CCN(C(=O)CCCCCCCCCCNC(=O)[C@H](CO)n3cc(CCCSC)nn3)CC2)n1 | 2 | 30* | 4 | 9 | -6 | 8 | 22* | 4
COc1c(C)cc(C(O)c2ncc(-c3ccccc3F)[nH]2)cc1C (stereo not given) | . | . | . | . | -10 | . | . | .
CC(=O)O[C@]1(C(C)=O)CCC2C3C=C(C)C4=CC(=O)CC[C@]4(C)C3CC[C@@]21C (stereo not given in full) | -1 | -3 | 1 | -4 | -21 | 2 | . | .

Screens deposited in PubChem BioAssay by several laboratories.
